Results: PubChem BioAssay AID709 (SRMLSC, 2007)
Screen size: about 65,000 compounds; about 3,600 (5.5%) were called active.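 Rule for the calls: active = at 10 µM, mean starting fluorescence two-fold or more over control wells; inactive = the rest.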 The list comes from a sample in which actives are over-represented; it also holds similar structures and randomly drawn compounds.

assay: intrinsic fluorescence of library compounds, ex339/em460 – biochemical, MLSMR library, data from DPM-DC assay, artefact control, profiling panel (AID 709); settings: compound autofluorescence, ex339/em460 nm, NADH buffer; at 10 µM; stronger effect = higher value; 1 = no-compound wells, NADH background;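 note: signal is the first read of a kinetic run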

SMILES | fluorescence fold increase
O=C(NCc1ccc(Cl)cc1)c1cc2c(nc3sccn32)s1 | 2.6 (active)
COc1ccc(Nc2oc(-c3ccccc3Cl)nc2C#N)cc1 | 2.11 (active)
COc1nc(Oc2ccc(=O)n(C)n2)nc(N(C)C)n1 | 1.04 (inactive)
C=CCSc1nc2ccccc2[nH]1 | 1.11 (inactive)
COC(=O)c1ccc2c(c1)S(=O)(=O)NC(=NCCCN1CCOCC1)S2 | 1.06 (inactive)
Cc1cccc(OCc2nnc(SCn3nnc4ccccc4c3=O)o2)c1 | 1.07 (inactive)
COc1cc(NS(=O)(=O)c2ccccc2)ccc1-n1nc(C)cc1C | 1.12 (inactive)
O=c1c2cc3c(=O)n(CC4CCCO4)c(=O)c3cc2c(=O)n1CC1CCCO1 (stereo not given) | 1.07 (inactive)
Cc1noc(C)c1COC(=O)Cn1c(C)nc2ccccc21 | 1.09 (inactive)
CC(Sc1nc2ccccc2c(=O)n1Cc1ccco1)C(=O)c1ccccc1 (stereo not given) | 1.1 (inactive)
Cc1nc(SCC(=O)Nc2cc(C)on2)c2c(C)c(C)sc2n1 | 1.11 (inactive)
O=c1oc2cc(O)ccc2cc1-c1ccc(F)cc1 | 3.81 (active)
N#Cc1nc(COc2ccc(Cl)cc2)oc1N1CCCC1 | 1.02 (inactive)
O=C(Nc1c2c(nn1-c1ccc(F)cc1)CS(=O)C2)C12CC3CC(CC(C3)C1)C2 (stereo not given) | 1.05 (inactive)
Cc1ccc(C(=O)N2CCN(C3CCCCC3)CC2)s1 | 1.14 (inactive)
Cc1cccc2cc(CN(Cc3nnnn3Cc3ccccc3)C3CCCC3)c(=O)[nH]c12 | 1.03 (inactive)
Cc1nn(-c2ccccc2)c2c1C(=O)NC(=O)C(C)(C)C2 | 1.03 (inactive)
CCOC(=O)c1cnc(-n2nc(C)cc2C)nc1-n1nc(C)cc1C | 1.13 (inactive)
Cc1ccc(NC(=O)c2nc[nH]c2C(=O)N2CCCCC2)c(C(=O)c2ccccc2)c1 | 1.13 (inactive)
Cc1cccc(NC(=O)CN2CCCN(S(=O)(=O)c3ccc(Br)s3)CC2)c1 | 1.1 (inactive)
CCC(=O)Nc1ccc(C(=O)Nc2ccc3c(c2)C(=O)N(CC2CCCO2)C3=O)cc1 (stereo not given) | 1.59 (inactive)
CCCC(=O)N1c2ccc(-c3csc(N)n3)cc2CC1C (stereo not given) | 1.13 (inactive)
Cn1c(-c2ccco2)nc2cc3ccccc3cc21 | 4.72 (active)
CC(=O)Nc1cccc(-c2cnc3ccccc3n2)c1 | 1.09 (inactive)
C=CCn1c(C)cc(C(=O)CN2C(=O)c3ccccc3C2=O)c1C | 1.04 (inactive)
COC(=O)c1[nH]c2ccccc2c1NC(=O)CN1CCCc2ccccc21 | 1.14 (inactive)
CCc1nc(Nc2ccc3nccnc3c2)c2oc3ccccc3c2n1 | 2.54 (active)
COC(=O)C(NC(C)=O)(Nc1nc2c(s1)CCCC2)C(F)(F)F (stereo not given) | 1.04 (inactive)
COc1cccc(-c2nnc(N(C)C(=O)c3ccno3)s2)c1 | 1.38 (inactive)
CC(C)(C)OC(=O)c1c(N)n(CCCN2CCCC2=O)c2nc3ccccc3nc12 | 3.76 (active)
